# Pf growth 48h: Primary qHTS for delayed death inhibitors of the malarial parasite plastid, 48 hour incubation; hit rate 5.9% among 310,000; AID 504832, 2011; P. falciparum luciferase growth in erythrocytes, 48 h; Potency, µM (series often up to 28.7 µM), without a hit: at the top dose activity change, negative = inhibition, actives largely listed as inhibitors; note: potency is the fitted concentration of half-maximal effect
#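 Compounds are pin-transferred into medium, infected erythrocytes (2% hematocrit, 0.1% parasitemia final) are added, and plates sit one parasite generation at 37 C in 5% CO2. Detection reagent is then added and luminescence measured.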
# Giardia FBPA inh: qHTS Assay for Inhibitors of Fructose-1,6-bisphosphate Aldolase from Giardia Lamblia; A8B2U2; purified Giardia FBPA; Potency, µM (highest dose often 59.6 µM), without a hit: at the top dose activity, negative = inhibition, usual class: inhibitors; hit rate 0.71% among 290,000; AID 2451, 2010; note: potency is the fitted concentration of half-maximal effect; nearly all actives have a fitted effect of over 55% in size
# Target sequence (A8B2U2 whole entry, looked up): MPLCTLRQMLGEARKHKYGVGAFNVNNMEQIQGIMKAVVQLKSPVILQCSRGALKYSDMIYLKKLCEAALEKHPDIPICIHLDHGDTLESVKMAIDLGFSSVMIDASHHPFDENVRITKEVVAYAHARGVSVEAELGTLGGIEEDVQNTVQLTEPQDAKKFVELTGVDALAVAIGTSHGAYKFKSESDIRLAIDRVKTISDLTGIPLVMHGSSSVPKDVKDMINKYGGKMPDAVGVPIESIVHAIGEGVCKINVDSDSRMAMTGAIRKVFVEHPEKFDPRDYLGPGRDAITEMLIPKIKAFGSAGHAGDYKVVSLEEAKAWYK
#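 Giardia FBPA (40 nM reagent) was preincubated 10 min at RT with compound (up to 57.5 uM final), then substrate plus GAPDH/TPI/NAD/arsenate coupling system with diaphorase/resazurin was added; resorufin fluorescence (525/598 nm) was read after 20 min.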
# HCMV inh: qHTS Assay for inhibitors of the human cytomegalovirus (HCMV); AID 1259415, 2018; HFF cells, HCMV-luciferase reporter, 72 h; hits give low values; hit rate 4.5% among 410,000; activity change, negative = inhibition, % at 57.5 µM; in the data active = activity change below about -60%; inconclusive = no clear call, values can overlap the other calls; inactive = above about -39%
#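 After 16 h attachment at 37C, HFF cells received test compound and HCMV-luciferase (1 PFU/cell); reporter luminescence read 72 h later, data normalized against buffer-only and known inhibitor Salinomycin.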
# Sm TGR inh: qHTS Assay for the Inhibitors of Schistosoma Mansoni Peroxiredoxins. hit rate 3% among 360,000. Potency, µM (highest dose often 114 µM), without a hit: at the top dose activity change, negative = inhibition, most hits filed as inhibitors. Schistosoma mansoni thioredoxin glutathione reductase (TGR), Q962Y6. purified TGR, DTNB reduction, TNB absorbance 405 nm. AID 485364, 2010; note: potency is the fitted concentration of half-maximal effect; nearly all actives have a fitted effect of over 60% in size
#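 First, TGR (20 nM dispensed) and NADPH were mixed with compound. Second, a 15 min room-temperature incubation followed. Third, further NADPH and then DTNB were added to start the reaction. Finally, TNB absorbance was monitored kinetically.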
# Pf growth 96h: Primary qHTS for delayed death inhibitors of the malarial parasite plastid, 96 hour incubation. hit rate 6.9% among 320,000. Potency, µM (highest dose often 28.7 µM), inactives show at the top dose activity change, negative = inhibition, usual class: inhibitors. P. falciparum luciferase reporter growth, 96 h. AID 504834, 2011; note: potency is the fitted concentration of half-maximal effect
#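 Readout is luminescence from an integrated firefly luciferase in P. falciparum. Red cells, 2% hematocrit and 0.05% parasitemia final, were cultured with compound through two parasite generations (96 hours) at 37 C, 5% CO2.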
# Numbers without * were called inactive; ? = inconclusive; nt = no result shown; + = active, no number; [ ] = dose if it differs, or a comment. Hits are enriched below; roughly 14% of the tested compounds scored in any of these assays. Unless noted, calls come from the whole dose curve; as a rule, active = well fitted curve in the direction sought with a large enough effect; inconclusive = small, poorly fitted or top-dose-only effect, or another doubt; inactive = no such curve, though single readings can be large; an effect the other way counts as inactive or inconclusive. % is set by controls: 0 for no effect and ±100 for the full control effect.
SMILES,Pf growth 48h,Giardia FBPA inh,HCMV inh,Sm TGR inh,Pf growth 96h
CC1=C(CC(=O)NCC(=O)NCC(=O)O)c2cc(F)ccc2/C1=C/c1ccc(S(C)=O)cc1 (centres undefined),12%,-25%,-13,-20%,-11%
CCn1c(-c2cc(-c3ccccc3OC)nc3ccccc23)n[nH]c1=S,2.6µM*,21%,27,-2%,3.3µM*
COc1ccc(-n2c(C)cc(C(=O)CSc3ccc(NC(C)=O)cc3)c2C)cc1,?,2%,8,-8%,-1%
CCn1cc(C(=O)NCc2ccc(Cl)cc2)c(=O)c2cc(S(=O)(=O)N(C)C)ccc21,?,-6%,-71*,-19%,-5%
CSc1ccc(-c2nc(CSCC(=O)N3CCOCC3)c(C)o2)cc1,41%,-9%,-74*,8%,?
O=C(O)C1C2C=CC3(CN(c4cccc(C(F)(F)F)c4)C(=O)C13)O2 (centres undefined),1%,6%,75,2%,10µM*
COc1ccc(NC(=O)N2CCC(c3nc(-c4cccs4)no3)CC2)cc1,11%,-2%,-29,-4%,0.52µM*
Cc1nnc(SCC(=O)NC(C)(C)C)n1NCc1c(F)cccc1Cl,10%,2%,?,38%,2.3µM*
CCOC(=O)c1c(C)[nH]c(C(=O)N(C)CC(=O)Nc2ccc(OCC)c(OCC)c2)c1C,nt,nt,32,nt,nt
O=C1SCCN1N=Cc1ccc([N+](=O)[O-])o1,nt,nt,50,nt,nt
CSCC[C@H](NC(=O)C(C)(C)Oc1ccc(Cl)cc1)c1nc2ccccc2[nH]1,?,3%,0,6%,10µM*
CC1CCCN(Cc2c(O)ccc3c(=O)c(-c4ccc(Cl)cc4)c(C(F)(F)F)oc23)C1 (centres undefined),nt,nt,-12,0%,nt
CCOC(=O)C1(CCc2ccccc2)CCN(Cc2cccc3cnccc23)CC1,?,-4%,?,19%,7.4µM*
Oc1ccc(NCc2ccccc2OCc2ccccc2)cc1,?,?,?,14µM*,?
Cc1cc(C)c2cc(C(c3nnnn3C3CCCC3)N3CCOCC3)c(=O)[nH]c2c1 (centres undefined),?,?,22,-22%,0%
Cc1ccc(SCC(=O)OC(C)C(=O)NCc2ccccc2)cc1 (centres undefined),41%,nt,-5,6%,?
CCN(CC)c1ccc(NC(=O)c2ccc(Br)o2)cc1,-13%,-17%,75,-16%,10µM*
CCSc1nc(-c2ccccc2F)nc2c1Cc1c(CO)cnc(C)c1O2,nt,nt,2,45µM*,nt
O=C(NCCCN1CCOCC1)c1ccc2c(c1)N(Cc1ccccc1F)C(=O)c1ccccc1S2=O (centres undefined),-24%,-6%,-37,0%,15µM*
Cc1csc(=O)n1CC(=O)Nc1ccc(Cl)cc1F,11%,nt,-6,-3%,-5%
CCC(CC)C(=O)N(C)c1c(C)nc2c(OCCOc3ccc(F)cc3)cccn12,nt,nt,-92*,nt,nt
Cc1nnc2ccc(N3CCCC3)nn12,3%,1%,11,-9%,nt
COc1ccc(N2C(=O)C(C)C(Cc3ccc(C)cc3)C2=O)cc1 (centres undefined),41%,28%,-21,9%,?
Cc1ccc(N2C(=O)NC(=O)/C(=C\c3cc(C)n(-c4cc(C(=O)O)cc(C(=O)O)c4)c3C)C2=O)cc1,-12%,-9%,34,7.9µM*,8%
O=C1NC[C@H](CCCCN2C[C@H](Cc3ccccc3)N(CCc3ccc(O)cc3)C(=O)C2=O)N(CC2CCCCC2)C1=O,nt,nt,-10,nt,nt
SMILES,Pf growth 48h,Giardia FBPA inh,HCMV inh,Sm TGR inh,Pf growth 96h
O=C(Nc1ccc(Cl)c(Cl)c1)Nc1nnc(CSc2ccccc2)s1,4.7µM*,2%,-99*,7%,31%
COc1ccc(/C=C/C2=NN(C)C(=O)CC2)cc1,408%,1%,nt,2%,251%
Cc1cc(OCCn2cc(C(=O)c3ccco3)c3ccccc32)ccc1Cl,nt,nt,-4,11%,nt
CCN(C(=O)CCS(=O)(=O)c1cccc2nonc12)c1ccc(C)c(C)c1,-16%,3%,-19,40µM*,?
CCn1c(SCCOc2ccc(Cl)cc2)nnc1-c1cccs1,?,-2%,-13,-4%,9.3µM*
CC(C)CCNC(=O)[C@@H](c1ccccc1)N1Cc2ccccc2C1=O,nt,nt,-1,2%,nt
Cc1nc(N2CCc3ccccc3C2)[nH]c(=O)c1Cc1ccccc1,0%,13%,-22,36%,?
COc1ccccc1C(=O)N1CCC(c2noc(-c3ccc(S(=O)(=O)N4CCCC4)cc3)n2)CC1,nt,nt,-84*,6%,nt
COC(=O)c1ccc(NC(=O)CSc2nnc(COc3ccccc3)n2C)cc1,8.3µM*,-1%,6,4%,60%
O=C(NNC(=O)c1ccncc1)Nc1cc(Cl)ccc1Cl,nt,nt,-2,nt,nt
O=C(O)c1ccc(S(=O)(=O)N2CCC(n3nnc4cc(C(F)(F)F)ccc43)CC2)cc1,-6%,nt,-17,-5%,?
COc1ccc(N2CCN(c3ccnc4cc(Cl)ccc34)CC2)cc1,?,10%,?,-5%,7.4µM*
CC1=Nc2cc(C(=O)NCCCOC(C)C)ccc2Sc2ccccc21,?,9%,+,0%,?
O=C(Cn1ncc(N2CCCC2)c(Cl)c1=O)c1ccc(Cl)cc1,146%,-2%,29,1%,245%
COc1cccc(CNC(=O)c2ccc3c(c2)nc2n3CCCCC2)c1OC,nt,nt,15,4%,nt
O=C(NCCc1ccccc1)C1Cc2c(-c3ccc(Cl)cc3)ccnc2O1 (centres undefined),nt,nt,-31,nt,nt
CC(C)Oc1ccc(-c2nc(NCC3CCCO3)c3ccccc3n2)cc1 (centres undefined),?,-5%,-78*,7%,?
CCOC(=O)c1sc(NC(=O)CN2C(=O)NC3(CC(C)CC(C)(C)C3)C2=O)cc1C (centres undefined),2.6µM*,nt,-11,7%,3.7µM*
COc1ccc(OC)c(C2N(c3ccc(Cl)cc3)C(=O)C3CCCN32)c1 (centres undefined),-2%,3%,54,-2%,9.3µM*
CC(=O)Oc1c(C)c2c3c(c1OC(C)=O)[C@@H](C)CC[C@@H]3[C@@H](C)C[C@H]2C=C(C)C,12µM*,nt,-10,?,?
Cc1ccccc1NC(=O)CN(C)S(=O)(=O)c1cccc2nsnc12,nt,nt,-6,6%,nt

# Compound activity: PubChem, National Center for Advancing Translational Sciences (NCATS)
